Source: PubChem BioAssay (NCI)
This is part of a sample that, as a whole, favours compounds with a hit. Of some 79,000 tested, about 15% had one in any assay. Values without a mark were called inactive. Active and inactive are the calls of the source. No stated cut-off is given here; in the data, active means growth inhibition above about 70%; inactive means the rest.

Test: NCI Yeast Anticancer Drug Screen. Data for the cln2 rad14 strain (AID 165);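 further: 0% = growth equal to vehicle treated cultures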
Conditions: S. cerevisiae cln2 rad14 strain, hits give high values
Description: Growth inhibition of yeast strains with defined genetic alterations is measured as a screen for potential anti-cancer activity. Selected strains with alterations in DNA damage repair or cell cycle control were exposed to compounds and growth inhibition was measured relative to vehicle treated controls. The strain used in this assay is cln2 rad14

[1] = at 5.0 µM (retest, dose inferred, filed as 0.5)
[2] = at 50.0 µM (retest, dose inferred, filed as 5.0)

| SMILES | growth inhibition [1] | growth inhibition [2] | growth inhibition (at 50.0 µM) |
| --- | --- | --- | --- |
| COc1ccc2nc3cccc([N+](=O)[O-])c3c(NCCNCCO)c2c1 | 81% (active) | 98% (active) | 86.8% (active) |
| O=[N+]([O-])c1cn[n+]([O-])c2ccccc12 | 7% | 98% (active) | 92% (active) |
| O=C(C(Cl)=C(N1CCCCC1)N1CCCCC1)C(Cl)Cl | 7% | 99% (active) | 23.9% |
| CC1CCN(CCC(=O)c2ccc([N+](=O)[O-])cc2)CC1 | 8% | 34% | 31.2% |
| O=C(NCCCCN(CCCNC(=O)C(F)(F)F)Cc1ccccc1)C(F)(F)F | 14% | 8% | 26.9% |
| COC(=O)C(=O)CC(=O)c1cccc(OC)c1 | -51% | -45% | -75.5% |
| CCOP(=O)(OCC)/C(C#N)=C/c1ccc(-c2ccc(F)cc2F)o1 | 16% | 99% (active) | 60.6% |
| CN(C)CCNc1ccc2ncn3c4ccc(O)cc4c(=O)c1c23 | 9% | 12% | 27.6% |
| O=C1C(=O)N(c2ccccc2)[C@@]2(c3ccccc3)C(=Nc3ccccc3)OC(c3ccccc3)=C12 | -1% | 21% | 32.9% |
| C[n+]1c(-c2ccc(/C=N/NC(=O)c3ccc(C(=O)N/N=C/c4ccc(-c5cn6ccccc6[n+]5C)cc4)cc3)cc2)cn2ccccc21 | 16% | 78% (active) | 51.4% |
| CC(=O)CC(c1ccccc1)c1c(O)c2ccccc2oc1=O (configuration not stated) | 22% | 90% (active) | 54.6% |
| CCCCCCCCCCCNC=O | 42% | 94% (active) | 88% (active) |
| CC(C)S(=O)(=O)/C=C\S(=O)(=O)C(C)C | -50% | -3% | -17.3% |
| COc1cc2c(cc1OC)[C@@H](Nc1ccc(C#N)cc1)C1COC(=O)[C@@H]1C2c1cc(OC)c(O)c(OC)c1 (some centres not stated) | 7% | 91% (active) | 82% (active) |
